From PubChem BioAssay (NCI)
Compounds without any hit were thinned out: in the full panel of roughly 83,000, 20% have a hit.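 The test compound was applied at a single concentration to cells in 96-well plates for 48 hours, and percent growth was recorded.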 A number with no mark means an inactive call. The source made the active and inactive calls. How the source made its calls: active means growth percent below 10; inactive means the rest.

Tests used:
Test in all cases: NCI-60 one-dose screen, 48 h (100 = growth as untreated, 0 = no growth, -100 = all killed)
Conditions in all cases: 10 µM unless noted
SK-MEL-2 melanoma = tested on: SK-MEL-2 melanoma
EKVX NSCLC = tested on: EKVX NSCLC
SN12C renal = tested on: SN12C renal
UO-31 renal = tested on: UO-31 renal
TK-10 renal = tested on: TK-10 renal
ACHN renal = tested on: ACHN renal
A498 renal = tested on: A498 renal
CCRF-CEM leukemia = tested on: CCRF-CEM leukemia
MOLT-4 leukemia = tested on: MOLT-4 leukemia
SR leukemia = tested on: SR leukemia
RPMI-8226 leukemia = tested on: RPMI-8226 leukemia
OVCAR-8 ovarian = tested on: OVCAR-8 ovarian
OVCAR-5 ovarian = tested on: OVCAR-5 ovarian
OVCAR-4 ovarian = tested on: OVCAR-4 ovarian
SK-OV-3 ovarian = tested on: SK-OV-3 ovarian
IGROV1 ovarian = tested on: IGROV1 ovarian
OVCAR-3 ovarian = tested on: OVCAR-3 ovarian
HS 578T breast = tested on: HS 578T breast
NCI/ADR-RES ovarian = tested on: NCI/ADR-RES ovarian
T-47D breast = tested on: T-47D breast

Row | SMILES | growth (SK-MEL-2 melanoma) | growth (EKVX NSCLC) | growth (SN12C renal) | growth (UO-31 renal) | growth (TK-10 renal) | growth (ACHN renal) | growth (A498 renal) | growth (CCRF-CEM leukemia) | growth (MOLT-4 leukemia) | growth (SR leukemia) | growth (RPMI-8226 leukemia) | growth (OVCAR-8 ovarian) | growth (OVCAR-5 ovarian) | growth (OVCAR-4 ovarian) | growth (SK-OV-3 ovarian) | growth (IGROV1 ovarian) | growth (OVCAR-3 ovarian) | growth (HS 578T breast) | growth (NCI/ADR-RES ovarian) | growth (T-47D breast)
1 | CCc1c(C(=O)N[C@@H](C(=O)OCc2ccccc2)C(C)O)[nH]c2ccc(Cl)cc12 (stereo not given in full) | 106% | 73.8% | 66.6% | 11.7% | 33.6% | 8.62% (active) | 67.7% | 79.6% | 91.5% | 35.1% | 82.7% | 59.2% | 69.1% | -46.9% (active) | 59.3% | 46.3% | 29.4% | 40.6% | 68.2% | 47.5%
2 | CC(=O)ON1CCCC(P(=O)(OCOC(=O)C(C)(C)C)OCOC(=O)C(C)(C)C)C1=O (stereo not given) | 9.04% (active) | 9.78% (active) | -1.1% (active) | -8.25% (active) | 1.68% (active) | 6.57% (active) | -8.06% (active) | -7.6% (active) | -25.4% (active) | -22.3% (active) | -47.5% (active) | -0.681% (active) | 17.7% | 13.3% | 6.56% (active) | -28.4% (active) | 2.58% (active) | 1.28% (active) | -2.01% (active) | 16.4%
3 | CCCCn1c(=O)c(/C=C/C(=O)/C=C/c2cc3ccccc3n(CCCC)c2=O)cc2ccccc21 | 79.5% | 35.8% | -28.1% (active) | -95.1% (active) | 23.4% | 5.75% (active) | 12.8% | -0.077% (active) | 1.3% (active) | 1.82% (active) | -32.1% (active) | -0.92% (active) | 25.9% | 28.5% | 15.6% | 1.5% (active) | -15.7% (active) | 30% | 22.8% | 20.8%
4 | C#Cc1ccccc1NC(=O)c1sc2nc3c(cc2c1N)CCCCC3 | 101% | 84.8% | 98.2% | 85.4% | 117% | 101% | 94.1% | 93.8% | 94.5% | 81.2% | 97.4% | 100% | 105% | 103% | 100% | 103% | 105% | 99.6% | 105% | 95%
5 | CC1(C)Cc2c(Br)c(Br)c(Br)c(OCC(O)CN3CCOCC3)c2O1 (stereo not given) | -46.5% (active) | 102% | 104% | -87.3% (active) | 67% | 93.4% | 84.3% | 9.89% (active) | 40.1% | 24.9% | 20.8% | 88.9% | 99.7% | 99.5% | 110% | -83.4% (active) | 57% | 98.1% | 81.2% | 108%
6 | CCCCc1n(Cc2ccc3ccccc3n2)cc[n+]1Cc1ccc2ccccc2c1 | -35.7% (active) | 41.7% | 1.13% (active) | 69.2% | -5.08% (active) | 61.2% | 7.02% (active) | 6.45% (active) | 4.42% (active) | -27.1% (active) | -7.1% (active) | 2.38% (active) | 24% | 28.6% | -14% (active) | -14.7% (active) | 5.59% (active) | 16.6% | 101% | -0.345% (active)
7 | C#CC[C@@H]1C[C@]2(C)[C@H]3CC[C@@H]4[C@H]5[C@H](C(=C)C)CC[C@]5(C(=O)O)CC[C@@]4(C)[C@]3(C)CC[C@H]2C(C)(C)[C@H]1O | 80.3% | 55.4% | 39.3% | 23.5% | 85.7% | 6.77% (active) | 82.7% | 34.1% | 26.8% | 45.5% | 24.1% | 45.8% | 95.7% | -18.7% (active) | 74.3% | 60.2% | -33.5% (active) | 33.4% | 44% | 51.1%
8 | C=C1C(=O)O[C@H]2[C@H]1CC/C(COC(=O)Nc1nc3ccccc3[nH]1)=C\CC[C@@]1(C)O[C@@H]21 | 68.1% | 58.7% | 67.4% | 43.1% | 46.3% | 32.5% | 102% | 6.53% (active) | 45.9% | 16.2% | 31.6% | 80.8% | 127% | 81.3% | 89.1% | 27.9% | 17.3% | 94.5% | 92.1% | 50.3%
9 | C/C(=N\NC(=O)c1ccncc1)c1ccc(N)cc1 | 105% | 101% | 97.1% | 89.5% | 103% | 109% | 90.6% | 92% | 92.4% | 85.8% | 97.5% | 101% | 107% | 94.4% | 101% | 97.4% | 105% | 96.8% | 111% | 83.8%
10 | CN(C)C1=NCCN1 | 81.5% | 103% | 104% | 96.2% | 93.6% | 111% | 107% | 90.2% | 92.6% | 108% | 95.2% | 104% | 104% | 114% | 109% | 104% | 104% | 106% | 106% | 110%
11 | CC(=O)c1ccc(NC(=O)CSc2nnc(-c3cc(-c4ccc(C)cc4)nc4ccccc34)o2)cc1 | 81.5% | 78.3% | 20% | 11.5% | 43% | 63.6% | 70.5% | 53.6% | 43.5% | -12.5% (active) | 7.74% (active) | 49.3% | 101% | -12.5% (active) | 81.7% | 57.3% | 77.4% | 23.3% | 60.2% | 44.8%
12 | COCCc1n(Cc2ccc3ccccc3c2)c2ccccc2[n+]1Cc1ccc2ccccc2c1 | -61.6% (active) | 4.7% (active) | -68% (active) | -18.7% (active) | -80.9% (active) | 20.3% | -19.1% (active) | -9.95% (active) | -43.4% (active) | -57% (active) | -52.7% (active) | -54.6% (active) | -2.95% (active) | -4.37% (active) | -14.6% (active) | -63.4% (active) | -72.8% (active) | -6.4% (active) | 84.4% | -16.7% (active)
13 | CSc1nc(-c2cccs2)c2c(N)[nH]nc2n1 | 104% | 73.1% | 109% | 84.1% | 93.4% | 101% | 66.7% | 109% | 87% | 73.3% | 112% | 102% | 106% | 108% | 89.9% | 111% | 109% | 106% | 102% | 90.3%
14 | CCOCCc1c(O)nc(SC)[nH]c1=O | -28.8% (active) | 121% | 92.6% | 83.9% | 122% | 108% | 85.7% | 113% | 116% | 112% | 94.4% | 103% | 87.3% | 108% | 102% | 100% | 186% | 92.9% | 96.5% | 110%
15 | C=C1C(=O)O[C@H]2[C@H]1CC/C(COC(=O)c1cn(C)c3ccccc13)=C\CC[C@@]1(C)O[C@@H]21 | -60% (active) | -29.1% (active) | -40.3% (active) | -93.5% (active) | -75.2% (active) | -82.7% (active) | 65.4% | 1.59% (active) | -0.986% (active) | -9.81% (active) | -29.5% (active) | -20.5% (active) | -25.5% (active) | -33.6% (active) | 63% | -47.6% (active) | -72.1% (active) | 12.7% | 3.25% (active) | -56.3% (active)
16 | CNS(=O)(=O)c1cccc(-c2ccc3c4c(n(C)c(=O)c3c2)-c2ccccc2C4=O)c1 | 113% | 51.7% | 19.5% | 35.4% | 85.5% | 0.944% (active) | 72.1% | 6.13% (active) | -1.83% (active) | 3.35% (active) | 30.5% | 43.9% | 95.2% | 92.1% | 71.8% | 60.8% | 82.6% | 94.5% | 70.7% | 47%
